Screens (PubChem BioAssay)
IL-1B inflam inh – qHTS for Inhibitors of Inflammasome Signaling: IL-1-beta AlphaLISA Primary Screen | activity change, % at 57.5 µM | actives 4.7% (n = 360,000) | THP-1 LPS/ATP IL-1B secretion, AlphaLISA, 16 h; stronger effect = lower value | AID 743279, 2014; in the data active = activity change below about -50%; inconclusive = mostly about -30% to -49%
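THP-1 cells pretreated 1 hr with compounds (up to 57.5 uM final), then stimulated with LPS (250 ng/mL final) plus ATP (1.25 mM final); secreted IL-1B measured by AlphaLISA after 16 hr, decreased signal indicating inhibition.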
LDHA block – qHTS assay for inhibitors of human lactate dehydrogenase; L-lactate dehydrogenase A chain (Homo sapiens), P00338; AID 1347041, 2019; purified LDHA, NADH/diaphorase-resazurin fluorescence; stronger effect = lower value; actives 0.15% (n = 480,000); activity change, % (values are at about 110 or 230 µM); in the data active = activity change below about -30%; inconclusive = mostly about -25% to -30%;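 note: plate controls were DMSO wells for no effect and wells without enzyme for full effect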
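LDH5 2 nM; NADH 0.06 mM, pyruvate 0.2 mM; 200 mM Tris pH 7.4, EDTA, Tween-20; 5 min RT. Detection: diaphorase 0.133 mg/mL + resazurin 37 µM, fluorescence ex540/em590 at 0 and 20 min; normalized to enzyme-free and DMSO wells.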
TDP1 cell noCPT – qHTS for Inhibitors of human tyrosyl-DNA phosphodiesterase 1 (TDP1): qHTS in cells in absence of CPT; DT40 Tdp1-/- hTDP1 cells, no CPT, ATP luminescence, 48 h; AID 686978, 2013; actives 15% (n = 420,000); Potency, µM (top dose mostly 46.2 µM), inactives show top-dose activity change, negative = growth inhibition, hits mostly inhibitors; note: potency is the fitted concentration of half-maximal effect; nearly all actives have a fitted effect of over 55% in size
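Camptothecin absent (DMSO only). Human TDP1-complemented DT40 knockout cells, 400 cells/well, 37 °C for minimum 48 hr; ATP measured via CellTiter-Glo, 30 min dark incubation, luminescence.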
DT40 TDP1 CPT – qHTS for Inhibitors of human tyrosyl-DNA phosphodiesterase 1 (TDP1): qHTS in cells in presence of CPT; chicken DT40 Tdp1-/-;hTDP1 cells + 20 nM CPT, ATP luminescence, 48 h; AID 686979, 2013; Potency, µM (titrated, usually from 46.2 µM), for inactives: top-dose activity change, negative = growth inhibition, most hits filed as inhibitors; actives 12% (n = 420,000); note: potency is the fitted concentration of half-maximal effect; nearly all actives have a fitted effect of over 55% in size
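Cell growth measured by CellTiter-Glo luminescence after a minimum 48 h, 37 C compound exposure with 20 nM CPT in Tdp1-knockout DT40 cells stably expressing hTDP1, seeded 400/well; qHTS titration format.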
VP16 counter – VP16 counterscreen qHTS for inhibitors of ROR gamma transcriptional activity. actives 3.5% (n = 310,000). Potency, µM (doses to about 53.6 µM), inactives show at the top dose activity, negative = inhibition, most hits filed as inhibitors. Drosophila S2 Gal4-VP16 UAS-luciferase, luminescence, 20 h. AID 2546, 2010;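 note: Gal4-VP16 expression switched on by copper sulfate through the metallothionein promoter; potency is the fitted concentration of half-maximal effect; nearly all actives have a fitted effect of over 50% in size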
RORg inh – qHTS for inhibitors of ROR gamma transcriptional activity. actives 5.4% (n = 310,000). AID 2551, 2010. Potency, µM (titrated, usually from 53.6 µM), for inactives: top-dose activity change, negative = inhibition, hits mostly inhibitors. Drosophila S2 Gal4-RORgamma UAS-luciferase reporter, 20 h; note: potency is the fitted concentration of half-maximal effect; nearly all actives have a fitted effect of over 60% in size
Target sequence (P51450 whole entry, looked up, the tested form may be a part): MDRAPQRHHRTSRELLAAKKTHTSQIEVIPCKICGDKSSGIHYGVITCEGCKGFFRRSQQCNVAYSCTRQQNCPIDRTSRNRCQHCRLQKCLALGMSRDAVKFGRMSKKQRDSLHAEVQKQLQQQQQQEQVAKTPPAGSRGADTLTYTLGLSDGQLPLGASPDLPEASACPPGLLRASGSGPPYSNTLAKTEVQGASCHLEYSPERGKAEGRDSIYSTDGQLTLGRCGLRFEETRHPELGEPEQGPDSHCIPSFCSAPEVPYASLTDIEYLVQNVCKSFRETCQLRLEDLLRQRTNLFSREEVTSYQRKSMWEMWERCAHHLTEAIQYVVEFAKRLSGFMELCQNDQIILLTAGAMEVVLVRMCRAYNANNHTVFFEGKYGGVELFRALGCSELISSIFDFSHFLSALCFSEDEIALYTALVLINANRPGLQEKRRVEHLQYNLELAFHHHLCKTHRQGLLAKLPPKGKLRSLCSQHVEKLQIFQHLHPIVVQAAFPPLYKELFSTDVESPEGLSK
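In this cell-based reporter format, copper sulfate (700 uM final) drives Gal4–ROR gamma fusion expression from a metallothionein promoter in Drosophila Schneider cells; compounds preincubated 1 hr, reporter read after 20 hr at ambient temperature.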
* marks the source's active call; other numbers are inactive results; u = inconclusive; x = no result shown; [ ] = another dose, or the depositor's remark. The list is not random: actives were taken first. Their share in the collection is about 18%. Unless noted, calls come from the whole dose curve; as a rule, active = well fitted curve in the direction sought with a large enough effect; inconclusive = small, poorly fitted or top-dose-only effect, or another doubt; inactive = no such curve, though single readings can be large; an effect the other way counts as inactive or inconclusive. Unless noted, % is set by controls: 0 for no effect and ±100 for the full control effect.

SMILES | IL-1B inflam inh | LDHA block | TDP1 cell noCPT | DT40 TDP1 CPT | VP16 counter | RORg inh
Cc1ccc(NC(=O)N2CCC3(CC2)Oc2ccccc2C(=O)N3Cc2ccc(F)cc2)cc1 | x | 5 | u | u | x | x
O=C(c1ccc(-c2ccccc2)c(F)c1)C1CCCN(C(=O)c2cncs2)C1 (stereo unspecified) | u | -5 | 13µM* | u | u | u
CCC(=O)NC(c1ccc(Cl)cc1Cl)c1ccc2cccnc2c1O (stereo unspecified) | -85* | 6 | 5.2µM* | 5.2µM* | u | -1%[1.91 µM]
COc1ccc(N2Cc3cccc(C(=O)NCc4ccc(Cl)cc4)c3C2=O)cc1 | x | -3 | x | x | x | x
CC(C)CCn1c(=O)c2ccccc2n2c(CN(C)Cc3ccccc3)nnc12 | -23 | 2 | 16µM* | 23µM* | -4% | -25%
NC(=S)N/N=C/c1cccc(Br)c1 | -17 | -1 | u | u | u | 5.6µM*
COc1cccc(CNS(=O)(=O)c2cc(-c3cc(C)no3)ccc2C(C)C)c1 | -24 | -2 | u | 21µM* | -1% | 9%
COc1cc(C(=O)OCc2nc(N)c3ccccc3n2)ccc1C | x | 3 | x | x | x | x
CCOc1ccc2nc(SCC(=O)Nc3ccc(S(=O)(=O)N4CCCC4)cc3)c(C)cc2c1 | 38 | -2 | 0% | -22% | -4% | 36%
O=C(NCCC1=CCCCC1)Nc1ccc2nsnc2c1 | -94* | 2 | 10µM* | u | -20% | 3%
COc1ccccc1Nc1nc(-c2cccs2)cs1 | -8 | -7 | -1% | -4% | 13% | 0%
CSc1ccc(Cl)c(C(=O)Oc2ccccc2Cc2ccccc2)c1 | x | 0 | x | x | x | x
CCC(CN(C)C)Oc1cc(NCc2ccccc2)c2ncn(C(C)C)c2c1 (stereo unspecified) | 15 | 15 | u | 26µM* | x | x
FC(F)(F)CN1CCN(c2nc(-c3cccnc3)nc3ccccc23)CC1 | x | 3 | x | x | x | x
CCOC(=O)c1ccc(N=Cc2nc3ccccc3n2C)cc1 | -14 | 2 | 18µM* | u | 6% | u
Cc1ccc(NC(=O)c2c(C(F)(F)F)nn(C)c2SCc2ccc(Cl)cc2)cc1C | -21 | 4 | 23µM* | 26µM* | -1% | 0.45µM*
Cc1ccc(C(=O)O/N=C(\N)Cc2ccc([N+](=O)[O-])cc2)c(Cl)c1 | u | -1 | 23µM* | u | -17% | -22%
N#C/C(=N\Nc1ccc(Cl)cc1)C(=O)c1ccccc1 | -52* | -2 | 10µM* | 9.2µM* | u | u
CCC(=O)c1ccc(Oc2cc(C#N)c(C#N)cc2N2CCOCC2)cc1 | x | 8 | x | x | x | x
O=C(c1ccccc1)c1nc2c(n1O)CCCCC2 | -1 | 1 | 1% | -11% | -3% | 0%
O=C(COc1ccc(Cl)cc1)NCCc1csc(-c2ccncc2)n1 | x | 0 | x | x | x | x
NC(=O)C1(Nc2ccc(-c3ccc(Cl)cc3)cc2)CCCC1 | 5 | -3 | u | 16µM* | x | x
Cn1c(=O)c2c(ncn2CCC(=O)Nc2cccc(Cl)c2)n(C)c1=O | x | 4 | x | x | x | x
O=C1OCC2=C1C(c1ccc(F)cc1)c1cc3c(cc1N2)OCCO3 (stereo unspecified) | 66 | -9 | 0.18µM* | 0.18µM* | 3% | -15%
CCOC(=O)[C@]12CCC=C1N(Cc1cccc3ccccc13)C(=O)[C@H](CC(=O)NCc1ccccc1)C2 | 0 | 3 | u | u | x | x
SMILES | IL-1B inflam inh | LDHA block | TDP1 cell noCPT | DT40 TDP1 CPT | VP16 counter | RORg inh
Cc1ccccc1-n1c(C)cc(/C=C(\C#N)C(=O)NCC2CCCO2)c1C (stereo unspecified) | -9 | 0 | 12µM* | u | -14% | 12%
CCN(CC)C(=O)c1ccc2c(c1)N(Cc1c(F)cccc1Cl)C(=O)c1ccccc1S2 | x | 3 | u | u | x | x
O=C(N/N=C/c1ccccc1[N+](=O)[O-])c1ccncc1 | 11 | -2 | 9% | -16% | 13% | 23%
Cc1ccc(C(=O)Oc2cccc3cccnc23)cc1 | x | 13 | x | x | x | x
Cc1cnc(C(=O)Nc2cccc(OC3CCCC3)c2)cn1 | x | 11 | x | x | x | x
O=C(CC1SC(N2CCCC2)=NC1=O)Nc1ccc(C(=O)N2CCN(c3cccc(Cl)c3)CC2)cc1 (stereo unspecified) | -50* | -1 | u | 15µM* | x | x
COCCn1c(-c2cc(Cl)ccc2OC)n[nH]c1=S | x | 2 | x | x | x | x
N/C(Cc1ccc([N+](=O)[O-])cc1)=N\OC(=O)CC1CCCCC1 | -3 | 7 | u | u | 13µM* | 13µM*
Cc1cccc(/N=C/c2c(O)c3ccccc3oc2=O)n1 | 17 | -3 | -29% | -7% | -6% | -9%
CC(C)CCNC(=S)Nc1ccccn1 | 7 | -5 | 23µM* | u | 4µM* | 0.56µM*
Cc1ccc(S(=O)(=O)N2CCN(C(C)c3nc4ccccc4c(=O)[nH]3)CC2)c(C)c1 (stereo unspecified) | x | -1 | x | x | x | x
Cc1ccc(OCCNC(C)C)cc1 | x | 1 | x | x | x | x
